Nrf2 block – Nrf2 qHTS screen for inhibitors | A549 ARE-Fluc reporter, luciferase luminescence, 18-24 h | Potency, µM (highest dose often 46 µM), for inactives: at the highest dose activity change, negative = inhibition, actives largely listed as inhibitors | 2.1% of 360,000 active | AID 504444, 2011; also: potency is read from the fitted curve at half-maximal effect; % is scaled to controls: 0 for no effect and ±100 for the full control effect; nearly all actives have a fitted effect of over 60% in size
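Cells were seeded and rested 2 h, then exposed to compounds for 18-24 h. CellTiter-Fluor was read first as a viability measure. BugLite was added 15 min before the final luminescent read of ARE-luciferase activity in A549 cells.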
Nrf2 ARE act – qHTS of Nrf2 Activators; AREc32 ARE-luciferase reporter (MCF7-derived line), luminescence, 24 h; Potency, µM (highest dose often 46.1 µM), for inactives: at the highest dose activation, hits mostly activators; 0.31% of 410,000 active; AID 624171, 2012; also: potency is read from the fitted curve at half-maximal effect; % of control where 0% means no effect; nearly all actives have a fitted effect of over 65% in size
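AREc32 cells carrying an ARE-driven firefly luciferase reporter were seeded at 1000 cells/well in OPTI-MEM with 5% FBS, then exposed to compound for 24 hr at 37 deg C. Luminescence was read with Steady-Glo after 30 min at RT.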
ClpP mod – qHTS Assay for Activators of ClpP | purified B. subtilis ClpP, FRET peptide cleavage, 20 min | Potency, µM (top dose mostly 57.5 µM), inactives show top-dose activity change, negative = active | 1.9% of 340,000 active | AID 651965, 2013; active = well fitted falling curve with a large enough effect; inconclusive = small, poorly fitted or top-dose-only effect; inactive = no such curve, though single readings can be large or run the other way; also: potency is read from the fitted curve at half-maximal effect; the source files actives as falling curves though it sought activators and does not explain the sign; nearly all actives have a fitted effect of over 65% in size
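Purified B. subtilis ClpP, 10 microg/mL final in Tris/HCl pH8 with KCl, BSA, glycerol and Tween-20, cleaved an Abz/nitrotyrosine-quenched decapeptide. Fluorescence (ex 320, em 430) was read at 0 and 20 min at room temperature. Delta was normalized to 5.8 microM ADEP and DMSO/no-enzyme controls.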
A549 viability – Nrf2 qHTS screen for inhibitors: counterscreen for cytotoxicity; A549 ARE-Fluc cells, CellTiter-Fluor viability, 18-24 h; Potency, µM (highest dose often 46 µM), for inactives: at the top dose activity change, negative = cytotoxicity, actives largely listed as inhibitors; 0.16% of 390,000 active; also: potency is read from the fitted curve at half-maximal effect; % is scaled to controls: 0 for no effect and ±100 for the full control effect
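Cytotoxicity counterscreen: CellTiter-Fluor fluorescence was measured in A549 ARE_Fluc cells after 18-24 h of compound exposure in a concentration series. The subsequent BugLite luminescent read reports ARE-luciferase activity.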
p53 reactivation – qHTS assay for re-activators of p53 using a Luc reporter; AID 504706, 2011; H1299 p53-A138V BP100-luciferase reporter, luminescence, 24 h; Potency, µM (series often up to 92.2 µM), inactives show at the top dose activity change, positive = activation, actives largely listed as activators; 0.063% of 320,000 active; also: potency is read from the fitted curve at half-maximal effect; % of control where 0% means no effect; nearly all actives have a fitted effect of over 45% in size
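H1299 (p53-null), stable ts p53-A138V + BP100-Luc; 1000 cells/well, Opti-MEM/10% FBS; cpd 4 pt, 1:5; 24 h, 37 deg C, 5% CO2; detection reagent 10 min RT; luminescence.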
miR-21 reporter – qHTS Assay for Modulators of miRNAs and/orActivators of miR-21. HeLa miR-21 FLuc reporter, luciferase, 48 h. Potency, µM (series often up to 38.3 µM), inactives show top-dose activity change, positive = activation, most hits filed as activators. 340,000 tested, under 10 active. AID 2288, 2010;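 also: % of control where 0% means no effect; miR-21 action dims this reporter so a rising signal means less miR-21 action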
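HeLa cells endogenously expressing miR-21, stably carrying CMV-driven firefly luciferase with a downstream miR-21 binding site, 2000 cells/well. Titrations up to approximately 40 uM, 48 hours; luciferase luminescence read.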
Active calls of the source: *; u = inconclusive; x = no result given; [ ] = dose if it differs, or a comment. Most compounds without a hit are left out; they make up all but 3.7% or so of the library. Unless noted, calls follow the shape of the dose curve; as a rule, active = well fitted curve in the direction sought with a large enough effect; inconclusive = small, poorly fitted or top-dose-only effect, or another doubt; inactive = no such curve, though single readings can be large; an effect the other way counts as inactive or inconclusive.

SMILES	Nrf2 block	Nrf2 ARE act	ClpP mod	A549 viability	p53 reactivation	miR-21 reporter
COc1ccc(-c2noc(C3CCCN(C(=O)c4ccccc4)C3)n2)cc1 (stereo not given)	u	1%	-2%	0%	8%	-10%
Cc1ccc(NC(=O)c2cc(CC(C)C)nc3ccccc23)cc1	5.8µM*	-2%	x	4%	-3%	0%
CN1CC(c2ccc(Cl)c(Cl)c2)[C@@]2(COc3ccccc3C2=O)[C@@]12C(=O)Nc1ccccc12 (stereo not given in full)	18µM*	0%	4%	u	0%	-2%
Cn1c(SCC(=O)Nc2ccccc2)nc2ccccc2c1=O	21µM*	0%[9.22 µM]	x	0%	x	26%
CC(C)(C)NC(=O)C(c1ccc(-c2ccccc2)cc1)N(C[C@H]1CC[C@@H]([C@@H]2CC[C@H](CO)O2)O1)C(=O)c1cccc(Cl)c1 (stereo not given in full)	23µM*	0%	1%	u	11%	x
O=S(=O)(c1ccc2c(c1)OCCO2)N1CCN(S(=O)(=O)c2c(F)ccc(O)c2F)CC1	-12%	x	x	7%	x	x
Cc1ccc(S(=O)(=O)c2cc3cc(C(=O)Nc4ccc(C)cc4C)ccc3oc2=O)cc1	12%	4%	-8%	3%	x	3%
CCOC(=O)Cn1c(C)c(Br)c(COC)c(C#N)c1=O	-24%	-1%	x	2%	2%	-1%
O=c1cc2oc3cc(O)c(O)cc3c(-c3ccccc3[N+](=O)[O-])c-2cc1O	3.3µM*	0%	0%	5.2µM*	-3%	u
COc1ccccc1C1NC(=O)NC(C)=C1C(=O)OCc1ccccc1 (stereo not given)	-7%	0%	-4%	2%	x	1%
CC(C)CN(C(=O)COC(=O)c1cccnc1Cl)c1c(N)n(Cc2ccccc2)c(=O)[nH]c1=O	u	0%	28µM*	-1%	-5%	x
COC(=O)c1c(C)nc(C)c2c(=O)oc3ccccc3c12	-1%	-2%	0%	6%	11%	-8%
O=c1c2ccccc2nc2n1CCCN2	6%	0%	x	-1%	1%	1%
COC(=O)C(NNc1ccc(F)cc1)(NC(=O)c1ccccc1)C(F)(F)F (stereo not given)	23µM*	1%	144%	-3%	-4%	-4%
Nc1c(N=Nc2ccc([N+](=O)[O-])cc2)c(S(=O)(=O)O)cc2cc(S(=O)(=O)O)c(/C=C/c3ccccc3)c(O)c12	x	x	2%	x	x	x
CCC(=O)N1c2ccccc2CC1C(=O)NCCc1ccccc1Cl (stereo not given)	x	0%	0%	-1%	x	0%
Cc1nc2ccc(NS(=O)(=O)c3ccc(F)c(F)c3F)cc2s1	-22%	4%	-2%	5%	-3%	x
Cc1[nH]c2ccccc2c1SCc1nnc(SCc2ccc(Cl)cc2)n1C	u	0%	x	-8%	-6%	0%
C/C(=N\NC(=O)c1c(Cl)c(C)nn1C)c1cccc(NC(=O)COc2ccccc2)c1	-14%	3%	145%	-5%	-14%	-31%
Cc1cccc2sc(NC(=O)c3ccc(Cl)s3)nc12	20%	7.1µM*	4%	7%	u	-11%
CCOC(=O)N1CCN(S(=O)(=O)c2ccc(C(=O)NNc3nc4cc(C)cc(C)c4s3)cc2)CC1	3.7µM*	0%	0%	u	u	5%
CCOc1cc(C(=O)N(C)Cc2cc3cc(OC)ccc3[nH]c2=O)cc(OCC)c1OCC	-2%	-1%	-3%	-1%	-5%	-5%
Nc1nc2c3ccccc3nc(C3CC3)n2n1	-8%	0%	22µM*	4%	-7%	-25%
CCOC(=O)C1CCCN(C(=O)c2nn(-c3ccc(C)cc3)c(=O)n(C)c2=O)C1 (stereo not given)	x	0%	3%	-1%	x	-3%
CC1CCN(S(=O)(=O)c2ccc3nc(-c4ccccn4)cc(C(=O)NCCN(C)Cc4ccccc4)c3c2)CC1	-8%	0%	-1%	4%	3%	0%
SMILES	Nrf2 block	Nrf2 ARE act	ClpP mod	A549 viability	p53 reactivation	miR-21 reporter
Cc1cc(N2CCOCC2)nc2ccc(NC(=O)C3CCC(C)CC3)cc12 (stereo not given)	-9%	1%	14µM*	0%	4%	-7%
CC1CCN(C(=O)CCC(=O)N2CC(C)Oc3ccccc32)CC1 (stereo not given)	-20%	-1%	0%	-11%	10%	0%
O=C(COc1coc(CN2CCN(c3ccccc3F)CC2)cc1=O)NCC1CCCO1 (stereo not given)	-11%	0%	0%	7%	-6%	x
Cc1ccc(C(=O)Nc2ccc(S(=O)(=O)N3CCc4ccccc43)cc2)o1	21µM*	1%	-2%	-23%	x	14%
COc1ccc(Cl)cc1-c1nc(-c2ccncc2)no1	u	6.3µM*	-3%	0%	3%	-11%
CSc1n[nH]c2nc3c(c(=O)n12)C1(CCCC1)Cc1ccccc1-3	-9%	3%	28µM*	-1%	-2%	4%
CCOC(=O)C1CCCN(S(=O)(=O)c2ccc(Cl)nc2)C1 (stereo not given)	17%	1%	22µM*	-3%	-6%	x
CC(=O)Nc1ccc2c(c1)n(C)c(=O)n2C	5%	0%	-1%	3%[1.84 µM]	9%	-5%
Cc1cc(C)c(S(=O)(=O)ON2C(=O)c3ccccc3C2=O)cc1C	-8%	0%	8.9µM*	0%	-3%	0%
Cc1nnc(SCC(=O)Nc2nccs2)s1	11%	0%	-1%	0%	11%	-9%
CCn1c(N2CCN(S(=O)(=O)c3ccc(OC)cc3)CC2)nc2ccccc21	21µM*	0%[9.22 µM]	x	-17%	x	21%
CC(NC(=O)CCSc1nc(-c2ccc3c(c2)OCO3)cc(C(F)(F)F)n1)c1ccccc1 (stereo not given)	u	0%	32µM*	-6%	12%	-8%
COc1cc(CNc2ccc(N3CCOCC3)cc2)ccc1OCC(=O)NC(C)(C)C	16µM*	3%	-2%	-2%	8%	27%
Cc1cc(Cl)ccc1OCC(=O)Nc1ccncc1	23µM*	-1%	2%	-1%	-8%	2%
COc1ccc(N2N=NN(C(C)C)C2=C(Cl)c2nnnn2-c2ccc(OC)cc2)cc1	24%	16µM*	1%	-3%	x	x
CN(C)c1ccc(/C=C/c2cc[n+](C)cc2)cc1	4.1µM*	3%	1%	21µM*	5%	u
O=C(O)c1cc(NCc2ccc(F)cc2)ccc1N1CCOCC1	7%	-1%	32µM*	-3%	7%	-1%

Source: PubChem (National Center for Advancing Translational Sciences (NCATS))
